Assay outcomes deposited in PubChem BioAssay by several laboratories.
CYP2C9 activ: activators of human CYP2C9; P11712; recombinant CYP2C9, luciferin-H conversion, luminescence; hits give high values; factor 1 = untreated enzyme, 0 = blocked; activation factor at 5 µM; actives 1.4% (n = 96,000); AID 1024;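 active = activation factor of 2 or more for CYP2C9 at a 5 µM dose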;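 note: 0 = sulfaphenazole-blocked wells and 1 = vehicle-only wells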
sEH activator: soluble epoxide hydrolase (human) activation. P34913. actives 0.04% (n = 91,000). AID 717. purified human sEH enzymatic activity, activator screen. activation, % at 2 µM; in the data active = activation above about 37%
Target sequence (P34913 whole entry, looked up): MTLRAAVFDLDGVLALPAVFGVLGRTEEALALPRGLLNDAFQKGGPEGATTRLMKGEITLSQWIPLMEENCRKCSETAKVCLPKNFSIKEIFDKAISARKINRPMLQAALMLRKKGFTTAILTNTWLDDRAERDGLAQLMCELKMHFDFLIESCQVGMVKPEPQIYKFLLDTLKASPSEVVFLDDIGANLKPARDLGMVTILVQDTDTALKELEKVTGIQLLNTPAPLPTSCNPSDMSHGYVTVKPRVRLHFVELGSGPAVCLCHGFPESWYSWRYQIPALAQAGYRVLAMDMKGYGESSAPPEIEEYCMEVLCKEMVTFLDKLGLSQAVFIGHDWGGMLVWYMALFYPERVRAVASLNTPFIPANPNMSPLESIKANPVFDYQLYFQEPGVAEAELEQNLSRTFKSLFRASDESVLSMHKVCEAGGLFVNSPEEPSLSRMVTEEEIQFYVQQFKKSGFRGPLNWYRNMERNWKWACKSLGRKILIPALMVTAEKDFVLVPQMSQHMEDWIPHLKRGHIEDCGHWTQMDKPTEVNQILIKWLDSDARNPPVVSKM
CYP2C9 inh: human CYP2C9 inhibition; P11712; CYP2C9 Supersomes, luciferin-H conversion, luminescence; inhibition, % at 5 µM; actives 20% (n = 96,000); AID 777;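 active = blocking of liver enzyme CYP2C9 beyond about 50% at 5 µM, limit read from the data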
sEH inh: inhibitors of human soluble epoxide hydrolase; recombinant human sEH enzymatic activity assay; inhibition, % at 2 µM; actives 0.34% (n = 91,000); AID 707; in the data active = inhibition above about 80%
CYP2C19 act: increases human CYP2C19 enzyme activity | P33261 | recombinant CYP2C19, luciferin-H EGE luminescence; hits give high values; 0 = fully inhibited enzyme, 1 = untreated enzyme | activation factor at 5 µM | 96,000 tested, under 10 active | AID 1025;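 active = activation factor of at least 2 at 5 µM in the primary screen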;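 note: 0 = wells with 2.5 mM tranylcypromine and 1 = vehicle-only wells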
CYP2C19 inhib: inhibitors of human CYP2C19; P33261; CYP2C19 Supersomes, luciferin-H EGE luminescence, 30 min; inhibition, % at 5 µM; actives 21% (n = 96,000); AID 778;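 active = CYP2C19 inhibition above a set limit at 5 µM in the primary screen, cut at about 50% in these data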;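 note: plate controls were negative control wells for no effect and 2.5 mM tranylcypromine positive control for full effect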
The depositor's hits bear a star; nt = no result shown. Compounds with a hit are over-represented: about 27% of the library has one in this group of screens.

SMILES	CYP2C9 activ	sEH activator	CYP2C9 inh	sEH inh	CYP2C19 act	CYP2C19 inhib
CC(C)N1C(=O)CCC1C(=O)NCCc1ccccc1 (stereo not given)	0.8	nt	18	nt	0.9	7
CCOC(=O)c1sc(N(Cc2ccccc2)C(=O)CSc2ncn[nH]2)nc1C	0.2	0	79*	-2	1	5
CCc1ccc(Nc2ncc3c(n2)CC(c2ccc(OC)cc2)CC3=O)cc1 (stereo not given)	0.2	2	79*	0	0.7	26
COc1ccc(Cl)cc1C(=O)NNC(=S)NC(=O)c1cc(-c2ccccc2)nc2ccccc12	0.9	-9	10	11	0.5	47
CCOc1ccc(N(CC(=O)NC(C)CC)S(=O)(=O)c2c(C)noc2C)cc1 (stereo not given)	0.7	nt	28	nt	0.4	64*
CCOC(=O)c1ccc2c(c1)nc(COc1ccc(OC)cc1)n2CC	0.4	17	55*	-17	0.2	76*
Brc1ccc(-c2nc(-c3ccncc3)no2)o1	0.5	4	48	1	0.1	91*
CC(C)NC(=O)c1cc(-n2cnnc2)ccc1Cl	1	-9	-4	10	1.1	-5
CC1(c2ccccc2)NC(=O)N(CCN2C(=O)c3ccccc3C2=O)C1=O (stereo not given)	0.3	-9	67*	10	0	96*
O=C1CCCc2c1cc(C(=O)NCc1ccco1)c(=O)n2-c1ccc(Cl)cc1	1	-7	-3	8	0.2	84*
COc1ccc2[nH]c(O)c(NC(C)=O)c2c1	0.4	-6	63*	4	0.9	8
CCOC(=O)CCN(Cc1cccs1)S(=O)(=O)c1ccc(F)cc1	0.6	14	36	-15	0.2	75*
O=C(NCc1ccco1)c1ccc(COCC(F)(F)F)cc1	0.8	3	16	-3	0.9	9
Cc1cccc(NC(=O)c2ccc(NS(=O)(=O)c3c(C)noc3C)cc2)c1	0.6	3	40	-2	1	4
COC(=O)C(C(=O)OC)N1C(=O)CCC1=O	1	-1	-4	-1	1.1	-11
Cc1ccc(N(CC(=O)NC(C)c2ccccc2)S(=O)(=O)c2cccs2)cc1 (stereo not given)	0.1	5	86*	-8	0	98*
COc1ccc2c(c1)c1ncn(CCN3CCCCC3)c(=O)c1n2C	0.4	-5	56*	5	0.6	43
CCCOC(=O)c1cc(-c2ccc(/C=C3/C(=O)N(C)C(=O)C(C#N)=C3C)o2)ccc1Cl	nt	-11	nt	14	nt	nt
CN1CCN(CC(=O)O)CC1	0.5	-9	54*	7	0.9	8
COc1ccc(Cl)cc1NC(=O)CCn1cnc2ccccc2c1=O	2.3*	0	-130	2	0.3	66*
CC(=O)c1cccc(NC(=O)NCc2ccco2)c1	0.6	0	41	1	0.7	30
Cc1ccc2c(CC(=O)O)coc2c1C	0.9	nt	6	nt	0.9	5
CCCOc1ccccc1NC(=O)c1c(-c2ccccc2)noc1C	1.1	12	-15	-12	1	4
Cc1occc1C(=O)NN=C1C2CC3CC(C2)CC1C3	nt	-3	nt	3	nt	nt
COc1ccc(C2=NOC(C(=O)NCc3cccs3)C2)cc1OC (stereo not given)	1	6	2	-6	0.9	12
SMILES	CYP2C9 activ	sEH activator	CYP2C9 inh	sEH inh	CYP2C19 act	CYP2C19 inhib
CCOc1ccc(C(=O)NC(=S)Nc2ccccc2N2CCC(C)CC2)cc1[N+](=O)[O-]	0.3	-4	72*	6	0.7	27
Cc1ccc(C)c(/C(O)=C2\C(=O)C(=O)N(CCCN3CCOCC3)C2c2cccnc2)c1 (stereo not given)	1.2	11	-24	-12	1.2	-20
COC(=O)c1[nH]c2cc(OC)ccc2c1NC(=O)CN1CCN(c2cccc(C)c2)C(C)C1 (stereo not given)	0.7	nt	31	nt	0.9	14
CCCNC(=O)c1ccccc1NC(=O)c1ccccc1N(C)S(C)(=O)=O	nt	1	nt	0	nt	nt
CC(Oc1ccc(Cl)cc1Cl)C(=O)NCCCN1CCOCC1 (stereo not given)	1.1	nt	-10	nt	0.4	58*
COc1nc(NCCC2=CCCCC2)nc(OC)n1	0.8	nt	20	nt	0.8	17
COc1ccc(CCNC(=O)c2cnn3cccnc23)cc1OC	1.1	9	-7	-4	0.7	27
O=C(c1ccc2c(c1)OCCO2)N(c1ccccn1)C1CCCCC1	0.5	-12	52*	14	0.7	26
Cc1cc(C)n2cc(CSc3ncccc3C(=O)O)nc2n1	1.1	3	-14	-3	1.2	-17
CN(C)c1nc(Oc2ccc(=O)[nH]n2)nc(N2CCCCC2)n1	0.8	9	19	-6	0.9	9
Cc1ccc(COn2c(-c3ccc(Cl)cc3Cl)nc3ncccc32)cc1	0.7	3	34	0	0.2	83*
COc1ccccc1-c1noc(-c2ccccc2C(=O)Nc2ccccc2)n1	1	8	4	-6	1.1	-9
O=C1C=C(NCCN2CCOCC2)CC(c2ccccc2)C1 (stereo not given)	1	-3	-2	2	0.9	8
CCc1ccccc1NS(=O)(=O)c1ccc(SC)cc1	1	-11	0	11	0.2	81*
COc1ccc(Cn2c3nc4ccccc4nc3c3c(=O)n(Cc4ccco4)cnc32)cc1	0.4	nt	62*	nt	0.7	32
Cc1sc2ncnc(Nc3ccccc3)c2c1C	1	-8	-1	10	0.5	50*
Cc1cc(C)c2c(CC(=O)Nc3ccc(Cl)cn3)coc2c1	1.1	-44	-12	45	0.9	13
O=C(Cc1cccc2ccccc12)NNC(=O)Nc1cccc(Cl)c1	2.2*	5	-116	-2	0.4	56*
Cc1c(CN(C)C)c2c(n1Cc1ccccc1)C(=O)c1ccc(Br)cc1-2	0.4	24	63*	-26	0.2	79*
CCOc1cc(C(c2c(C)[nH][nH]c2=O)c2c(C)[nH][nH]c2=O)ccc1OCc1ccc([N+](=O)[O-])cc1	0.7	-9	34	10	0.4	60*
Cc1noc(C)c1COC(=O)CN(C)S(=O)(=O)c1ccc(Cl)cc1	0.8	nt	18	nt	0.6	41
Cc1c(C(=O)O)oc2ccc(S(=O)(=O)NCc3ccc4c(c3)OCO4)cc12	0.6	-3	36	1	1.1	-13
CCCOC(=S)NC(=O)c1sc2ccccc2c1Cl	0.3	-13	68*	12	0.9	10
Cc1cccc(C)c1NC1=NC(=S)N(c2ccccc2)C12CCOC(C)(C)C2 (stereo not given)	0.8	-8	19	11	1	4
O=C(CCC(=O)N(CC(=O)NC1CCCC1)C1CCCC1)Nc1ccccn1	0.9	3	13	-3	0.8	24
CCCC1CCc2c(sc(NC(=O)OCC)c2C#N)C1 (stereo not given)	nt	6	nt	-3	nt	nt
